Test results published in the supplement of paper PMC11732987, “Enantioselective OTUD7B fragment discovery through chemoproteomics screening and high-throughput optimisation” (Communications Chemistry, 2025).
Values without a mark were called inactive.

Compound: OC1CN(Cc2sccc12)C(=O)CCl
Experiment: log2 ratio of Biotin-Ahx-Ub-VS probe labelling (compound/DMSO); higher = less target engagement, active = hit call of the paper (q ≤ 0.05, log2 ratio ≤ -1)
Conditions: compound concentration: 50uM; treatment time: 3 h
Procedure: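 Round 2 competitive ABPP in HEK293T lysate. Purified HTC-D2B compounds were tested at 50 and 200 µM for 3 h, followed by Biotin-Ahx-Ub-VS enrichment and diaPASEF LC-MS/MS. Values are the average log2 ratio (compound/DMSO) from an unpaired t-test (n=3 treated, n=26 DMSO).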

Sequence of UniProt Q9P275 (Q9P275 whole entry): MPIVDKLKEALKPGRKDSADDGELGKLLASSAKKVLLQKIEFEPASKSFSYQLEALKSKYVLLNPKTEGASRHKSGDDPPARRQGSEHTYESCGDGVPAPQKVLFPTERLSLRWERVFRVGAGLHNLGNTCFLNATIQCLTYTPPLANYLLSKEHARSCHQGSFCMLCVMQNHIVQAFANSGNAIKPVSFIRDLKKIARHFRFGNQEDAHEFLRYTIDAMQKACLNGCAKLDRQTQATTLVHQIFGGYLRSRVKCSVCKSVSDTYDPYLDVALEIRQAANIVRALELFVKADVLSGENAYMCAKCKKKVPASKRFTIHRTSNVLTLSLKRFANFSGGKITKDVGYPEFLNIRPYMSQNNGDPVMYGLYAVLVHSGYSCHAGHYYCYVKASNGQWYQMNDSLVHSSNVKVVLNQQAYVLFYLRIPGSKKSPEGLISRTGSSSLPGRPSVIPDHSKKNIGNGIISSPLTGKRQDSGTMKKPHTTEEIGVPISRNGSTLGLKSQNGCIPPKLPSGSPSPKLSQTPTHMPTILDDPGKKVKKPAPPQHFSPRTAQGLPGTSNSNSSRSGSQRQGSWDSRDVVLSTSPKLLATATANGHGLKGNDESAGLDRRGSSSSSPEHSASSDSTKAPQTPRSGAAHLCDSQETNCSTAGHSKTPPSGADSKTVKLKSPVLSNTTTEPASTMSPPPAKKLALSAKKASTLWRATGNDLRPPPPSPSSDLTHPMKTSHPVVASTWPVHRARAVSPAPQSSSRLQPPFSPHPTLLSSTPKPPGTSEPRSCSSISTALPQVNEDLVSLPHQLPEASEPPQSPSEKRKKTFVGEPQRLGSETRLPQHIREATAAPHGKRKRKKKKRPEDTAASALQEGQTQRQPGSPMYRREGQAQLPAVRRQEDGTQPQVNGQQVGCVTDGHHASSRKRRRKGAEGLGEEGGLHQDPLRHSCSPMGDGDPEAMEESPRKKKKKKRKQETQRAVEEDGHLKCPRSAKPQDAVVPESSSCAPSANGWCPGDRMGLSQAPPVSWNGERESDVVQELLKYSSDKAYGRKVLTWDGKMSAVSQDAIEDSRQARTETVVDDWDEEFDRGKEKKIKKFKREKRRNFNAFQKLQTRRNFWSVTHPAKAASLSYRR
Sequence of UniProt Q8TE49 (Q8TE49 whole entry): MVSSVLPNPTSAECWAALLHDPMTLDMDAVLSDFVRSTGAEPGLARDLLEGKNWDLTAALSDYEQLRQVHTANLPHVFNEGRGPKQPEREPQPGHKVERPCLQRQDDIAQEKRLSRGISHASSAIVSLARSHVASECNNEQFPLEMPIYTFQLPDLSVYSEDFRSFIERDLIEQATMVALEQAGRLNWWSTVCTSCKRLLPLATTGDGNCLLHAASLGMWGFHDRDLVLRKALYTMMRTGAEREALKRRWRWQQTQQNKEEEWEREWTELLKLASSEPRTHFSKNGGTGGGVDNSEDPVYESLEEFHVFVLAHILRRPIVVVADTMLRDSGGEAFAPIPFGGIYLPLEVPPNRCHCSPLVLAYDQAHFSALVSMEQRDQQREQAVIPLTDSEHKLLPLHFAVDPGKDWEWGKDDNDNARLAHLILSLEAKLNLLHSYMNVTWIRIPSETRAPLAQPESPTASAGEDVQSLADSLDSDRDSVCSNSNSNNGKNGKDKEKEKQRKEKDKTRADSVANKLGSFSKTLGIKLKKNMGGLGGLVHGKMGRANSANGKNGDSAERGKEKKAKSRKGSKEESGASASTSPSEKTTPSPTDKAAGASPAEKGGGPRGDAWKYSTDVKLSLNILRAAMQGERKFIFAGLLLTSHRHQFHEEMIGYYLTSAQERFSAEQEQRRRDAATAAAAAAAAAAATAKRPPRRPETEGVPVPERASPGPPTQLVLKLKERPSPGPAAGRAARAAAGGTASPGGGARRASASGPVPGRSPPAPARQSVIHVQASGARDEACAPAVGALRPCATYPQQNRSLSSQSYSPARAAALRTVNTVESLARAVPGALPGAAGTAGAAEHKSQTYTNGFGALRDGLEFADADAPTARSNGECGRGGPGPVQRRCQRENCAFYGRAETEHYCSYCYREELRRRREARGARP
Sequence of UniProt Q9H9J4 (Q9H9J4 whole entry): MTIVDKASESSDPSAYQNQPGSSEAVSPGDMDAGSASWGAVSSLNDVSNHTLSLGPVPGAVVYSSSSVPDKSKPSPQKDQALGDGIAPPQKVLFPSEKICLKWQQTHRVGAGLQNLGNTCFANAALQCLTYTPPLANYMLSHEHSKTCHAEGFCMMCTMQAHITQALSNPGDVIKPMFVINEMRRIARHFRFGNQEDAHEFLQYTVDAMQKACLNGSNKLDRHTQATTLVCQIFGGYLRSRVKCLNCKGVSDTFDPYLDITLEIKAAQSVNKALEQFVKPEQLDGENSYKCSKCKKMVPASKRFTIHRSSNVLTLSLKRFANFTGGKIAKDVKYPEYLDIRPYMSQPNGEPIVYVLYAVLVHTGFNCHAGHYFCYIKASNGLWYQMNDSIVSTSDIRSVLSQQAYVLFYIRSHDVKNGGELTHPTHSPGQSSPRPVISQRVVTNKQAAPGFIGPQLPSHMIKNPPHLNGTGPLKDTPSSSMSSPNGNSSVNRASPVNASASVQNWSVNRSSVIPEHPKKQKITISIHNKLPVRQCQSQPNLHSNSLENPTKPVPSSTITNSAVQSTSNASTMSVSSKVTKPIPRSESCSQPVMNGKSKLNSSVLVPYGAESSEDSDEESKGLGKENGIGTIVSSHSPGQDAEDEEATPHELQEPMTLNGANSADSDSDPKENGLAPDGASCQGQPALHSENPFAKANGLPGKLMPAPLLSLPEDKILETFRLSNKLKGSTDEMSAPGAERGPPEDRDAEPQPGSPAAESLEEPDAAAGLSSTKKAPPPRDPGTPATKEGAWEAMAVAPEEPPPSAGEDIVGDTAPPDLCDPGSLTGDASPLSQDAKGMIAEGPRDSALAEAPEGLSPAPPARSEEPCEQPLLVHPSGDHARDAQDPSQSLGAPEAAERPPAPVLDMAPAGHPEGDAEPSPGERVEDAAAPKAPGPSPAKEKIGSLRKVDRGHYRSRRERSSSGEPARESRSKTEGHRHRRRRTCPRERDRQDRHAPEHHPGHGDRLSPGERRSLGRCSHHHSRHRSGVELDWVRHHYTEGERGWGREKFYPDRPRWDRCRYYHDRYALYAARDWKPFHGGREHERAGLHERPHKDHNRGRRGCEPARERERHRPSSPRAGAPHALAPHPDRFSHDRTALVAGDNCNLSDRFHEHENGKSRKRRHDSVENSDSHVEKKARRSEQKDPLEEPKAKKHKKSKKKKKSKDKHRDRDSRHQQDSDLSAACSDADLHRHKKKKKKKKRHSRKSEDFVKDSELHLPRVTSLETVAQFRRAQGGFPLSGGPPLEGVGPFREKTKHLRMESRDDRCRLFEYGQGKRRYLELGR
Sequence of UniProt Q9UPT9 (Q9UPT9 whole entry): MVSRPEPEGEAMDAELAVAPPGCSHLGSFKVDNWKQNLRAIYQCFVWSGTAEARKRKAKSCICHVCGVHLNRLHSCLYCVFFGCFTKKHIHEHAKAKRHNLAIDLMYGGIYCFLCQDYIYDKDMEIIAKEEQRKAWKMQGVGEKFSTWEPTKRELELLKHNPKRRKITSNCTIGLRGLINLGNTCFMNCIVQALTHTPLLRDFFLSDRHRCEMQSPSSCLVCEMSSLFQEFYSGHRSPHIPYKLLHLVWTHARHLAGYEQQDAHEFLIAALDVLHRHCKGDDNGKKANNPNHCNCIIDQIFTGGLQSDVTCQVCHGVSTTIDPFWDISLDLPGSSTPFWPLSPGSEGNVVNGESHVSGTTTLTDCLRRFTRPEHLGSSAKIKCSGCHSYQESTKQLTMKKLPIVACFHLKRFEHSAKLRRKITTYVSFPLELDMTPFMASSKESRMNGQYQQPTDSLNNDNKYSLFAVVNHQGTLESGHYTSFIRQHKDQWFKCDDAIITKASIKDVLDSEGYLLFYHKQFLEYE
Sequence of UniProt Q96JH7 (Q96JH7 whole entry): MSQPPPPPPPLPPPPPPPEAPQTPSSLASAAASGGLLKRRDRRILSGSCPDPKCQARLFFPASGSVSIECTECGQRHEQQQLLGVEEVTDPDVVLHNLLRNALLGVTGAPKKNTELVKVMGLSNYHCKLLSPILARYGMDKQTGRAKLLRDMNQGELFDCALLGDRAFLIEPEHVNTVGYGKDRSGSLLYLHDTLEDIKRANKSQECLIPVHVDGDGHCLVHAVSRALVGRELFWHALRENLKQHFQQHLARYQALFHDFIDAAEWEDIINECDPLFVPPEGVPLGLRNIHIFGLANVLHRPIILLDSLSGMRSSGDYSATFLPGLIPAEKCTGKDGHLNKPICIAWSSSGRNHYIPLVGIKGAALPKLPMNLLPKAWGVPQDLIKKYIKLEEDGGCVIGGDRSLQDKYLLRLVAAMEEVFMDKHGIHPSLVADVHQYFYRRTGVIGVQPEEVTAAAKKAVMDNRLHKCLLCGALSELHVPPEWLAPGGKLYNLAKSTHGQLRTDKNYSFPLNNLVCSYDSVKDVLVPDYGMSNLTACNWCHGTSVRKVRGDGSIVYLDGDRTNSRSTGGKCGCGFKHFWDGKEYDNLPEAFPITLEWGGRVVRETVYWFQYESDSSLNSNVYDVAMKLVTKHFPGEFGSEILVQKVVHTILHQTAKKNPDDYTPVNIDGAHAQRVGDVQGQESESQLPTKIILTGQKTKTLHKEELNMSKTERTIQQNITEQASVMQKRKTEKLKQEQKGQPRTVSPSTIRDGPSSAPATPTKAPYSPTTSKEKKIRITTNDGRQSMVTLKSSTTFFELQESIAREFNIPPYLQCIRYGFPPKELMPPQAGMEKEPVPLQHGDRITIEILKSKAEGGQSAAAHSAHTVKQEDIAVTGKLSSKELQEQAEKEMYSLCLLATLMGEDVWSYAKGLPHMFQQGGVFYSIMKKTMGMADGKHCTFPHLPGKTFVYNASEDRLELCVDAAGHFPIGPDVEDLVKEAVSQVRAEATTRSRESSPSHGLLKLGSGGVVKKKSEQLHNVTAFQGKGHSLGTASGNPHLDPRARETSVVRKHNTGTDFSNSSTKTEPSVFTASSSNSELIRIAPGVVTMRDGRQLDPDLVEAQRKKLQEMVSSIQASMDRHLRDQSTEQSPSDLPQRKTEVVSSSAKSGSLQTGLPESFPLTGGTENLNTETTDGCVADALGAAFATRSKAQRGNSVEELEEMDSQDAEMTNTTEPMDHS

| Target | log2 ratio of Biotin-Ahx-Ub-VS probe labelling |
| --- | --- |
| OTUB1 (UniProt Q96FW1) | 0.196 |
| USP36 (UniProt Q9P275) | -0.243 |
| ALG13 (UniProt Q9NP73) | 0.00409 |
| USP42 (UniProt Q9H9J4) | -0.224 |
| USP15 (UniProt Q9Y4E8) | -0.214 |
| USP39 (UniProt Q53GS9) | -0.0158 |
| USP54 (UniProt Q70EL1) | 0.561 |
| VCPIP1 (UniProt Q96JH7) | -0.309 |
| YOD1 (UniProt Q5VVQ6) | -0.198 |
| OTUD4 (UniProt Q01804) | -0.695 |
| USP22 (UniProt Q9UPT9) | 0.0108 |
| COPS5 (UniProt Q92905) | 0.136 |
| USP7 (UniProt Q93009) | -0.155 |
| USP4 (UniProt Q13107) | -0.154 |
| USP10 (UniProt Q14694) | -0.166 |
| USP34 (UniProt Q70CQ2) | -0.156 |
| UCHL5 (UniProt Q9Y5K5) | -0.2 |
| UniProt Q8TE49 | -1.87 (active) |
| USP25 (UniProt Q9UHP3) | 0.472 |
| USP9X (UniProt Q93008) | 0.00293 |

Same assay, conditions: compound concentration: 200uM; treatment time: 3 h

| Target | log2 ratio of Biotin-Ahx-Ub-VS probe labelling |
| --- | --- |
| OTUB1 (UniProt Q96FW1) | -0.0449 |
| USP36 (UniProt Q9P275) | -0.0665 |
| ALG13 (UniProt Q9NP73) | -0.0817 |
| USP42 (UniProt Q9H9J4) | 0.0756 |
| USP15 (UniProt Q9Y4E8) | -0.404 |
| USP39 (UniProt Q53GS9) | 0.0541 |
| USP54 (UniProt Q70EL1) | -0.559 |
| VCPIP1 (UniProt Q96JH7) | -0.285 |
| YOD1 (UniProt Q5VVQ6) | -0.139 |
| OTUD4 (UniProt Q01804) | -1.48 (active) |
| USP22 (UniProt Q9UPT9) | -0.267 |
| COPS5 (UniProt Q92905) | -0.0875 |
| USP7 (UniProt Q93009) | -0.426 |
| USP4 (UniProt Q13107) | 0.0977 |
| USP10 (UniProt Q14694) | -0.00161 |
| USP34 (UniProt Q70CQ2) | -0.0909 |
| UCHL5 (UniProt Q9Y5K5) | -0.0949 |
| UniProt Q8TE49 | -2.68 (active) |
| USP25 (UniProt Q9UHP3) | 0.301 |
| USP9X (UniProt Q93008) | -0.116 |
